{"source": "paper PMC5540273", "about": "(PLoS ONE, 2017);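 also: KINOMEscan kinase panel screen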", "data": [{"system": "ACVR2B", "conditions": "concentration: 1 μM, replicates: in singlicate; n = 1", "units": {"%Inh": "%"}, "values": [{"compound": "N#Cc1ccc(-c2cc(-c3c[nH]nc3-c3ccccn3)ccn2)cc1", "note": "[GW693028]", "%Inh": 40}, {"compound": "O=C(Nc1n[nH]c2cc(-c3cccc(F)c3)ccc12)C1CC1", "note": "[SB-735464]", "%Inh": 50}, {"compound": "COc1cc2c(cc1OC[C@@H](O)CO)ncc1c3ccc(C#N)cc3[nH]c21", "%Inh": 1}, {"compound": "CCCCCc1nc2c(N)ncnc2n1CCCCC", "note": "[SKF-97255]", "%Inh": 0}, {"compound": "Cc1cccc(Cn2ccn3c(=O)cc(N4CCOCC4)nc23)c1", "note": "[GSK2297542]", "%Inh": 4}, {"compound": "CCn1cnc2c(N)ncnc21", "note": "[GW345098]", "%Inh": 0}, {"compound": "Cn1ccc2ncnc(Oc3ccc(NC(=O)Nc4ccncc4)c(Cl)c3)c21", "%Inh": 0}, {"compound": "Cn1cc(-c2ccc3c(c2)CCN3C(=O)Cc2ccccc2Cl)c2c(N)ncnc21", "note": "[GSK2608885]", "%Inh": 13}, {"compound": "Cl.Nc1ncnc2occ(-c3ccc(NC(=O)Nc4cc(C(F)(F)F)ccc4F)cc3)c12", "note": "[SB-707548]", "%Inh": 2}, {"compound": "Cc1ccc(C(=O)NCC(N)=O)cc1-n1c(C)cc(OCc2ccc(F)cc2F)c(Br)c1=O", "%Inh": 4}, {"compound": "NCC(NC(=O)c1cc(-c2cn[nH]c2)c(-c2ccnc3[nH]ccc23)s1)c1ccccc1.O=C(O)C(F)(F)F.O=C(O)C(F)(F)F", "note": "(stereo not shown) [GSK1325775]", "%Inh": 0}, {"compound": "CN(C(=O)c1ccc(-c2cc(-c3c[nH]nc3-c3ccccn3)ccn2)cc1)C1CCOCC1", "note": "[GW810083]", "%Inh": 2}, {"compound": "Cc1nnc(-c2ccc(C)c(-c3ccc(C(=O)Nc4ccc(NS(C)(=O)=O)cc4)cc3)c2)o1", "note": "[GW702865]", "%Inh": 0}, {"compound": "CN(C1=C(c2ccccc2)C(=O)NC1=O)c1ccccc1", "note": "[SB-334860]", "%Inh": 4}, {"compound": "Cc1cccc(-c2nc(Nc3ccc4ncsc4c3)c3ccccc3n2)n1", "note": "[GW867588]", "%Inh": 2}, {"compound": "NS(=O)(=O)CCc1cccc(Nc2nccc(-c3c(-c4cccc(NC(=O)c5c(F)cccc5F)c4)nn4ccccc34)n2)c1", "note": "[GSK336735]", "%Inh": 37}, {"compound": "CNc1ncnc2[nH]ncc12", "note": "[SKF-18355]", "%Inh": 40}, {"compound": "Cc1c2ccc(N(C)c3ccnc(Nc4cccc(S(N)(=O)=O)c4)n3)cc2nn1Cc1ccccc1.Cl.Cl", "note": "[GW787226]", "%Inh": 0}, {"compound": "COc1ccc(CNC(=O)NC2CCN(c3ccnc(Nc4ccc(OC)cc4)n3)C2)cc1", "note": "(stereo not shown) [GSK1379727]", "%Inh": 0}, {"compound": "Cc1nnc(-c2ccc3occ(-c4ccc(C(C)O)cc4)c3c2)o1", "note": "(stereo not shown)", "%Inh": 27}, {"compound": "Fc1ccc(-c2nn3c(OCC(F)(F)F)cccc3c2-c2ccncc2)cc1", "note": "[GW514784]", "%Inh": 0}, {"compound": "O=C1Cc2cc(Nc3nc(NCc4cccc(S(=O)(=O)C(F)(F)F)c4)ncc3C(F)(F)F)ccc2N1", "%Inh": 0}, {"compound": "O=C(NCCNc1ccnc(Nc2ccc(F)cc2)n1)c1cc2ccccc2s1", "note": "[GSK1379874]", "%Inh": 0}, {"compound": "Nc1nccc(-c2c(-c3ccc(F)cc3)ncn2C2CCN(CC(F)(F)F)CC2)n1", "note": "[SB-236560]", "%Inh": 0}, {"compound": "Nc1nc(-c2ccc3c(N)n[nH]c3c2)cc(N2CCCC2)n1", "note": "[GSK2227430]", "%Inh": 0}, {"compound": "O=c1cc(N2CCOCC2)nc2n(Cc3cccc(Cl)c3Cl)c(C3CC3)nn12", "note": "[GSK2358994]", "%Inh": 0}, {"compound": "N#Cc1c(N2CCOCC2)sc(-c2ccn[nH]2)c1-c1ccc(Cl)cc1", "%Inh": 0}, {"compound": "NS(=O)(=O)c1cccc(-c2ccc3nccc(-c4cccc(S(N)(=O)=O)c4)c3c2)c1", "note": "[GW867253]", "%Inh": 0}, {"compound": "O=c1cc(N2CCOCC2)nc2n(Cc3cccc(F)c3)ccn12", "note": "[GSK2297430]", "%Inh": 0}, {"compound": "Cc1cccc(-c2nc(-c3ccc(S(C)(=O)=O)cc3)sc2-c2ccncc2)c1", "%Inh": 0}, {"compound": "COCCNC(=O)c1ccc(-c2cc(C(=O)NC3CC3)cc(F)c2C)cc1", "note": "[GW868318]", "%Inh": 0}, {"compound": "Cc1cn2c(=O)cc(N3CCOCC3)nc2n1Cc1cccc(Cl)c1Cl", "note": "[GSK2334006]", "%Inh": 23}, {"compound": "COc1ccc(COc2cc(-n3cnc4ccccc43)sc2C(N)=O)cc1", "note": "[GSK1024304]", "%Inh": 0}, {"compound": "CN1c2ccc(NCc3ccc(F)cc3)cc2-c2c(cnn2C)S1(=O)=O", "%Inh": 0}, {"compound": "O=C(NOCC1CC1)c1ccc(F)c(F)c1Nc1ccc(I)cc1Cl", "%Inh": 0}]}, {"system": "ACVRL1", "conditions": "concentration: 1 μM, replicates: in singlicate; n = 1", "units": {"%Inh": "%"}, "values": [{"compound": "N#Cc1ccc(-c2cc(-c3c[nH]nc3-c3ccccn3)ccn2)cc1", "note": "[GW693028]", "%Inh": 0}, {"compound": "O=C(Nc1n[nH]c2cc(-c3cccc(F)c3)ccc12)C1CC1", "note": "[SB-735464]", "%Inh": 4}, {"compound": "COc1cc2c(cc1OC[C@@H](O)CO)ncc1c3ccc(C#N)cc3[nH]c21", "%Inh": 0}, {"compound": "CCCCCc1nc2c(N)ncnc2n1CCCCC", "note": "[SKF-97255]", "%Inh": 13}, {"compound": "Cc1cccc(Cn2ccn3c(=O)cc(N4CCOCC4)nc23)c1", "note": "[GSK2297542]", "%Inh": 6}, {"compound": "CCn1cnc2c(N)ncnc21", "note": "[GW345098]", "%Inh": 8}, {"compound": "Cn1ccc2ncnc(Oc3ccc(NC(=O)Nc4ccncc4)c(Cl)c3)c21", "%Inh": 4}, {"compound": "Cn1cc(-c2ccc3c(c2)CCN3C(=O)Cc2ccccc2Cl)c2c(N)ncnc21", "note": "[GSK2608885]", "%Inh": 3}, {"compound": "Cl.Nc1ncnc2occ(-c3ccc(NC(=O)Nc4cc(C(F)(F)F)ccc4F)cc3)c12", "note": "[SB-707548]", "%Inh": 0}, {"compound": "Cc1ccc(C(=O)NCC(N)=O)cc1-n1c(C)cc(OCc2ccc(F)cc2F)c(Br)c1=O", "%Inh": 28}, {"compound": "NCC(NC(=O)c1cc(-c2cn[nH]c2)c(-c2ccnc3[nH]ccc23)s1)c1ccccc1.O=C(O)C(F)(F)F.O=C(O)C(F)(F)F", "note": "(stereo not shown) [GSK1325775]", "%Inh": 0}, {"compound": "CN(C(=O)c1ccc(-c2cc(-c3c[nH]nc3-c3ccccn3)ccn2)cc1)C1CCOCC1", "note": "[GW810083]", "%Inh": 0}, {"compound": "Cc1nnc(-c2ccc(C)c(-c3ccc(C(=O)Nc4ccc(NS(C)(=O)=O)cc4)cc3)c2)o1", "note": "[GW702865]", "%Inh": 0}, {"compound": "CN(C1=C(c2ccccc2)C(=O)NC1=O)c1ccccc1", "note": "[SB-334860]", "%Inh": 0}, {"compound": "Cc1cccc(-c2nc(Nc3ccc4ncsc4c3)c3ccccc3n2)n1", "note": "[GW867588]", "%Inh": 0}, {"compound": "NS(=O)(=O)CCc1cccc(Nc2nccc(-c3c(-c4cccc(NC(=O)c5c(F)cccc5F)c4)nn4ccccc34)n2)c1", "note": "[GSK336735]", "%Inh": 0}, {"compound": "CNc1ncnc2[nH]ncc12", "note": "[SKF-18355]", "%Inh": 0}, {"compound": "Cc1c2ccc(N(C)c3ccnc(Nc4cccc(S(N)(=O)=O)c4)n3)cc2nn1Cc1ccccc1.Cl.Cl", "note": "[GW787226]", "%Inh": 12}, {"compound": "COc1ccc(CNC(=O)NC2CCN(c3ccnc(Nc4ccc(OC)cc4)n3)C2)cc1", "note": "(stereo not shown) [GSK1379727]", "%Inh": 0}, {"compound": "Cc1nnc(-c2ccc3occ(-c4ccc(C(C)O)cc4)c3c2)o1", "note": "(stereo not shown)", "%Inh": 8}, {"compound": "Fc1ccc(-c2nn3c(OCC(F)(F)F)cccc3c2-c2ccncc2)cc1", "note": "[GW514784]", "%Inh": 0}, {"compound": "O=C1Cc2cc(Nc3nc(NCc4cccc(S(=O)(=O)C(F)(F)F)c4)ncc3C(F)(F)F)ccc2N1", "%Inh": 0}, {"compound": "O=C(NCCNc1ccnc(Nc2ccc(F)cc2)n1)c1cc2ccccc2s1", "note": "[GSK1379874]", "%Inh": 0}, {"compound": "Nc1nccc(-c2c(-c3ccc(F)cc3)ncn2C2CCN(CC(F)(F)F)CC2)n1", "note": "[SB-236560]", "%Inh": 0}, {"compound": "Nc1nc(-c2ccc3c(N)n[nH]c3c2)cc(N2CCCC2)n1", "note": "[GSK2227430]", "%Inh": 0}, {"compound": "O=c1cc(N2CCOCC2)nc2n(Cc3cccc(Cl)c3Cl)c(C3CC3)nn12", "note": "[GSK2358994]", "%Inh": 9}, {"compound": "N#Cc1c(N2CCOCC2)sc(-c2ccn[nH]2)c1-c1ccc(Cl)cc1", "%Inh": 0}, {"compound": "NS(=O)(=O)c1cccc(-c2ccc3nccc(-c4cccc(S(N)(=O)=O)c4)c3c2)c1", "note": "[GW867253]", "%Inh": 0}, {"compound": "O=c1cc(N2CCOCC2)nc2n(Cc3cccc(F)c3)ccn12", "note": "[GSK2297430]", "%Inh": 14}, {"compound": "Cc1cccc(-c2nc(-c3ccc(S(C)(=O)=O)cc3)sc2-c2ccncc2)c1", "%Inh": 0}, {"compound": "COCCNC(=O)c1ccc(-c2cc(C(=O)NC3CC3)cc(F)c2C)cc1", "note": "[GW868318]", "%Inh": 9}, {"compound": "Cc1cn2c(=O)cc(N3CCOCC3)nc2n1Cc1cccc(Cl)c1Cl", "note": "[GSK2334006]", "%Inh": 0}, {"compound": "COc1ccc(COc2cc(-n3cnc4ccccc43)sc2C(N)=O)cc1", "note": "[GSK1024304]", "%Inh": 0}, {"compound": "CN1c2ccc(NCc3ccc(F)cc3)cc2-c2c(cnn2C)S1(=O)=O", "%Inh": 7}, {"compound": "O=C(NOCC1CC1)c1ccc(F)c(F)c1Nc1ccc(I)cc1Cl", "%Inh": 0}]}]}
